# High-throughput results from PubChem BioAssay.
# Abs 340nm – compound absorbs light at 340 nm; compound absorbance at 340 nm, fold over control; fold change at 10 µM; 65,000 tested, under 10 active; AID 708;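 active = at 10 µM dose, initial 340 nm absorbance at least 2 fold that of control wells; inactive = change under 2 fold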;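 also: initial absorbance extrapolated from kinetic A340 decline of NADH oxidation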
# BAP1 inh – human BAP1 deubiquitinase inhibition; AID 436; Q92560; calls only at 20 µM; 72,000 compounds, 0.48% hits; recombinant BAP1, Ub-AMC hydrolysis fluorescence kinetic; active compounds read low;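 active = activity remaining at or below 50% of control, provided the compound also passes the data quality filters; inactive = the rest, including low values that fail the filters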;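 also: 100% = DMSO wells rate and 0% = substrate alone blank rate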
# Target sequence (Q92560 whole entry, looked up): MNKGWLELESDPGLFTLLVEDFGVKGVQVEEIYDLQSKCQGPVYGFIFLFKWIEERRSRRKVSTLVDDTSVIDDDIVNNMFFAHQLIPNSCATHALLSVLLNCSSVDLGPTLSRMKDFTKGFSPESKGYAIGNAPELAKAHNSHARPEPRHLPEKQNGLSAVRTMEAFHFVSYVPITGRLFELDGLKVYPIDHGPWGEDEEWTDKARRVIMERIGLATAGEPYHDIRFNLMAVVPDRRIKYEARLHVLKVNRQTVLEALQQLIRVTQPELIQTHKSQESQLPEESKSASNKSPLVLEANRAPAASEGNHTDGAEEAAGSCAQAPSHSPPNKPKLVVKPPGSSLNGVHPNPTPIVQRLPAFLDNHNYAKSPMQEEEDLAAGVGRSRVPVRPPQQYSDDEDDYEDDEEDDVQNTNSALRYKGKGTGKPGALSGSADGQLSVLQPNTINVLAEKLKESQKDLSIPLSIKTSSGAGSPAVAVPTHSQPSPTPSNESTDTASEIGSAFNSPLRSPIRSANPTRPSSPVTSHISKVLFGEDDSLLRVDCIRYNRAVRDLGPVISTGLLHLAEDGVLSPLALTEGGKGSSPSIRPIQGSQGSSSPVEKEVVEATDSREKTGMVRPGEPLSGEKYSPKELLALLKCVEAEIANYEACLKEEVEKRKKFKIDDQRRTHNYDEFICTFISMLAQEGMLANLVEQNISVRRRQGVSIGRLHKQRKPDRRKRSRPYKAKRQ
# M1 agonist – activates the M1 muscarinic receptor | 64,000 compounds, 3% hits | CHO-M1 cells, Fluo-4 calcium fluorescence, agonist mode; active compounds read high | B-score at 10 µM | AID 626;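 active = fluorescence rise, raw or as B-score row- and column-corrected plate score, outside the 99.7% band of its plate's samples, either direction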
# WNV protease inh – blocks West Nile virus NS2B-NS3 protease activity; P06935; WNV NS2B-NS3 protease, fluorogenic substrate Ex360/Em465; active compounds read low; z-score (concentration not given with the values); 65,000 compounds, 0.18% hits; in the data active = z-score below about -3
# Fluor 339 460 – intrinsic fluorescence of library compounds, ex339/em460 – biochemical, MLSMR library, data from DPM-DC assay, artefact control, profiling panel; AID 709; fluorescence fold increase at 10 µM; compound autofluorescence, ex339/em460 nm, NADH buffer; active compounds read high; 1 = no-compound wells, NADH background; 65,000 compounds, 5.5% hits;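 active = at 10 µM, mean starting fluorescence two-fold or more over control wells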;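 also: signal is the first read of a kinetic run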
# M1 antag – M1 muscarinic receptor (rat) antagonism | P08482 | CHO-M1 cells, Fluo-4 calcium, ACh EC80 antagonist mode; active compounds read low | B-score at 10 µM | 64,000 compounds, 3.4% hits | AID 628;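 active = calcium fluorescence response, raw or row-and-column corrected B-score, differing from the plate sample mean either way at a set confidence level, mostly lower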
# The depositor's hits bear a star; i = inactive; · = no result shown. Shown are actives, neighbours in structure and some others; about 9.7% of the full set was active somewhere.
SMILES,Abs 340nm,BAP1 inh,M1 agonist,WNV protease inh,Fluor 339 460,M1 antag
COc1ccc(N2C(=O)CC(N3CCN(C(=O)c4ccccc4)CC3)C2=O)cc1 (stereo not given),·,i,·,·,·,·
CCCOc1ccc(/C=c2\sc3nc(-c4ccco4)nn3c2=O)cc1OCC,1.1,i,25.1*,-1.46,1.05,0.15
COC(=O)C1=C(C)N(C)C(C)=C(C(=O)OC)C1c1cc(Br)ccc1OC,·,i,·,·,·,·
Cc1ccc(S(=O)(=O)NCc2ccc(C(=O)N3CCN(c4ccccn4)CC3)cc2)cc1,1,i,4.01,0.99,1.08,2.4*
CCCc1ccc(C=Cc2ccccc2)nc1,·,i,·,·,·,·
CCOC(=O)c1ccc2nc(C)c3c(c2c1)OC(C)C3 (stereo not given),1.02,·,-0.152,-0.12,2.44*,0.15
Cc1[nH]n2c(=O)c3c(nc2c1-c1ccccc1)CCCC3,1,i,-0.0319,-0.52,1.53,0.512
O=C(O)CCc1nn2c3ccccc3nc2n(CCN2CCCCC2)c1=O,1.02,i,-0.624,1.28,4.42*,0.878
CCOc1ccc(-n2cnnn2)cc1S(=O)(=O)Nc1c(C)cccc1C,1.02,i,-0.157,-0.21,1.11,0
O=C(Nc1ccc(-c2csc(-c3ccccc3)n2)cc1)c1ccc(Br)cc1,·,i,·,·,·,·
O=C(NCCCN1CCOCC1)c1cc(-c2cccs2)on1,0.99,i,-0.0438,1.28,1.1,0.333
CCOC(=O)N1CCN(C(=O)c2oc3ccc(S(=O)(=O)N4CCOCC4)cc3c2C)CC1,1.04,·,0.171,0.27,1.06,-0.274
CCOC(=O)C(C)Sc1ncnc2c1nnn2-c1ccc(F)cc1 (stereo not given),0.98,i,-0.411,0.75,1.12,-0.817
CNc1nnc(-c2cc3ccccc3oc2=O)s1,1.06,·,-0.19,-1.07,2.3*,-0.125
c1ccc2c(c1)nc(Nc1ccc3c(c1)OCO3)c1nnnn12,1.03,i,0.726,-0.37,1.21,0.688
Cc1ccc2c(c1)c1ncnc(N3CCC4(CC3)OCCO4)c1n2C,1.05,i,0.298,1.9,3.71*,0.104
CC1=C(C(=O)OCC2CCCO2)C(c2ccncc2)C2=C(CC(C)(C)CC2=O)N1 (stereo not given),1.07,i,0.0543,0.02,2.09*,-0.628
COc1ccccc1/C=c1\sc2nc(-c3cccs3)nn2c1=O,1.08,i,-0.223,-0.14,1.22,1.16
CCC(C)NC(=O)CCC(=O)Nc1ccc2nc(N3CCOCC3)cc(C)c2c1 (stereo not given),1.05,·,0.189,1.37,4.96*,-0.354
COc1ccc(C2NC(=S)NC(C)=C2C(=O)Nc2ccc(Cl)cc2)cc1OC (stereo not given),·,i,·,·,·,·
CCCCn1c(SCC(=O)Nc2ccc(OC)cc2)nc2ccc(N3CCOCC3)cc2c1=O,0.98,i,0.182,0.3,2.42*,0.318
Oc1c(I)cc2oc3c(c2c1CNc1ccc(Br)cc1)CCCC3,·,i,·,·,·,·
CC(=O)OC1CCC2(C)C(CCC3C2CCC2(C)C3CC(O)C2(O)C(C)=O)C1 (stereo not given),·,i,·,·,·,·
Cc1c(S(=O)(=O)N2CCN(c3cccc(C(F)(F)F)c3)CC2)c(=O)n(C)c(=O)n1C,1.03,i,-0.396,-1.11,1.1,-0.0352
CCCc1nc2oc3c(NCCOCCO)ncnc3c2c2c1COC(C)(C)C2,1.03,i,·,1.09,3.56*,·
SMILES,Abs 340nm,BAP1 inh,M1 agonist,WNV protease inh,Fluor 339 460,M1 antag
COc1ccc(-c2ccc(-c3nnc(Cc4ccc(OC)c(OC)c4)o3)cc2)cc1,1.05,i,0.701,-0.17,2.58*,0.487
Cc1cccc(-n2cnc3c(c2=O)c2nc4ccccc4nc2n3Cc2ccco2)c1,1.13,·,-0.482,0.13,3.17*,-0.00506
Cc1ccc(-n2c(=O)[nH]c3c(C(N)=O)nc(-c4ccc(C)o4)nc32)cc1,1.03,i,-0.61,2.81,2.36*,0.652
CCCCC1(O)CCCC1O (stereo not given),·,i,·,·,·,·
CCc1ccccc1N(CC(=O)NCc1ccco1)C(=O)c1snc(C(N)=O)c1N,1.11,·,0.038,0.99,3.27*,0.0545
O=C(Oc1cc2oc(=O)c3c(c2cc1Cl)CCCC3)c1ccco1,1.08,i,-0.51,0.34,2.46*,0.0444
Cc1ccc(CNc2nc3ccccc3n3nnnc23)cc1,1.05,i,0.273,-0.47,2.44*,0.91
CCc1nc(-c2ccccc2)cc2cc(OC)c(OC)cc12,·,i,·,·,·,·
COC(=O)C1CCN(C(=O)C(C)Oc2ccc(Cl)cc2Cl)CC1 (stereo not given),1,i,-0.15,-0.05,1.14,1.25*
COc1cc2[nH]c3c(N4CCN(c5ccc(Cl)cc5)CC4)ncnc3c2cc1OC,1.09,i,-0.0403,0.09,2.42*,0.145
COc1cc(C2C(C(=O)OC3CCCCC3)=C(C)NC3=C2C(=O)CC(C)(C)C3)cc(OC)c1OC (stereo not given),·,i,·,·,·,·
COCCOC(=O)C1=C(C)NC2=C(C(=O)CC(C)(C)C2)C1c1ccc(Cl)cc1 (stereo not given),·,i,·,·,·,·
O=C(Nc1cccc(Cl)c1)c1cnn2cccnc12,1.09,i,-0.375,-0.59,1.08,0.431
CC(C)n1c(-c2ccc(N(C)C)cc2)nc2ccccc21,1.03,i,-0.946,0.47,3.76*,-1.1
C=CCN1C(=O)CC(c2ccccc2)=Nc2ccccc21,·,i,·,·,·,·
c1ccc(Cn2c(-c3cccs3)nc3nc4ccccc4nc32)cc1,1.03,i,-0.361,-1.32,3.71*,0.524
CC(=O)Oc1ccc2oc(=O)c3c(c2c1)CCCN3C(=O)CN1CCN(c2ncccn2)CC1,1.09,i,0.393,-1.64,0.83,0.117
Nn1cc(-c2ccccc2)nc1SCC(=O)N1CCN(S(=O)(=O)c2ccccc2)CC1,0.99,i,-0.25,0.11,0.99,-0.501
COCCCn1c(=N)c(C(=O)NCC2CCCO2)cc2c(=O)n3ccccc3nc21 (stereo not given),1.02,·,0.83,3.93,4.87*,-0.662
O=[N+]([O-])c1cc(S(=O)(=O)Nc2cc3c4c(oc3c3ccccc23)CCCC4)ccc1Cl,·,i,·,·,·,·
NC(=O)c1nn(-c2ccccc2)nc1N,1.12,i,0.142,-1.05,3.9*,0.317
N#Cc1c2c(c(NCCCN3CCOCC3)n3c1nc1ccccc13)CCC2,1,·,-0.237,-0.41,3.03*,-1.06
COc1ccc(-c2nc3c(c(=O)n(C)c(=O)n3C)n2CC2CC(c3ccccc3)=NO2)cc1OC (stereo not given),0.99,i,4.73*,-0.56,1.39,-0.00166
c1ccc2nc(-c3nc4ccccc4o3)ccc2c1,1.17,·,-1.65,1.68,2.11*,-0.494
CC(C(=O)NC1CCCC1)N(Cc1ccc2c(c1)OCO2)C(=O)c1snc(C(N)=O)c1N (stereo not given),1.05,i,0.743,-0.06,1.7,0.561
COC(=O)c1ccc(OCC(=O)c2ccc(O)cc2O)cc1,1.13,i,-1.76,-1.04,1.05,-0.118
Cc1c(-c2ccccc2)nc(N)c(C#N)c1-c1ccco1,1.06,·,0.0914,-0.1,2.6*,-0.161
Cc1occc1-c1nnc2sc(-c3ccc(-c4ccc(Cl)cc4)o3)nn12,1.04,i,0.046,-0.7,2.09*,0.142
